Assay [1] concerns the target D(1A) dopamine receptor (Homo sapiens) (UniProt P21728). In words: HTS Assay for Allosteric Agonists of the Human D1 Dopamine Receptor: Primary Screen for Agonists (AID 488981). Further: potency means the concentration at half of the fitted maximal effect. On activation: 0% is about no effect. The procedure, abridged: (§1)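 Tetracycline-induced HEK293 Trex D1 cells with forced coupling to calcium, loaded with no-wash calcium dye; kinetic fluorescence read 180 s after compound addition for agonism, then a further 180 s after an EC20 dopamine challenge for potentiation.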

For assay [2] the target is unchanged. Briefly: HTS Assay for Allosteric Agonists of the Human D1 Dopamine Receptor: Primary Screen for Potentiators (AID 488982). Further: 0% is about no effect. A digest of the protocol:
as §1

The target is the same in assay [3]. Briefly: HTS Assay for Allosteric Agonists of the Human D1 Dopamine Receptor: Primary Screen for Antagonists (AID 488983).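 Further: calcium flux response to an EC80 dopamine challenge measured with no-wash dye; nearly all actives have a fitted effect of over 65% in size.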 Further: potency means the concentration at half of the fitted maximal effect. A digest of the protocol:
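Calcium flux readout, no-wash dye, inducible HEK293 T-REx D1 line (force-coupled). Compound added after 10 s baseline, 180 s kinetic read; then dopamine at EC80, further 180 s read.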

The nature of assay [4]: Validation screen for small molecules that induce genotoxicity in human embryonic kidney (HEK293T) cells expressing luciferase-tagged ELG1 (AID 493106). Further: potency means the concentration at half of the fitted maximal effect. A digest of the protocol:
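qHTS format; 2,000 HEK293T ELG1-luc cells/well; 23 nL compound via pin tool; 16 hr, 37 °C/5% CO2; ONE-Glo, 30 min RT; luminescence read.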

Assay [5] in a line: Nrf2 qHTS screen for inhibitors: Validation (AID 493153; active means well fitted inhibition curve with a large enough effect in the main read-out, with a control signal flat, not every such curve was filed as active). To be noted: Potency: luciferase luminescence; viability change: measured here: cytotoxicity max response. The procedure, abridged: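 Concentration-response test in A549 ARE_Fluc reporter cells (5% FBS OPTI-MEM), compound exposure 18-24 h at 37°C, 5% CO2. Cell viability measured first by CellTiter-Fluor fluorescence; ARE-driven luciferase luminescence then measured as Nrf2 activity.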
In general terms: qHTS replaces the single test concentration by a dilution series.

Assay [6] can be described thus: qHTS for Inhibitors of Cell Surface uPA Generation: Validation Assay (AID 493164).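 Further: RAW 264.7 macrophage cells exposed to compound for 18 h; 0% is about no effect.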 A digest of the protocol:
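Compounds are titrated over seven points (2.45 nM–38.3 uM final) onto pre-plated RAW 264.7 cells and incubated for 18 h. Retained intracellular ATP, measured with ATP-Lite, indicates blocked lethal factor entry.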

In assay [7] the target is Galactokinase (Homo sapiens) (UniProt P51570). In words: qHTS Validation Assay for Inhibitors of Human Galactokinase (GALK) (AID 493189). Further: 0% is about no effect. A digest of the protocol:
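Luminescence from leftover ATP (Kinase-Glo Plus, 10 min) served as read-out after a 1 h room-temperature reaction of 5 nM GALK, 100 uM galactose and 35 uM ATP at pH8.0.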

Assay [8] addresses ATP-dependent 6-phosphofructokinase (Trypanosoma brucei brucei) (UniProt O15648). Briefly: qHTS Assay to Find Inhibitors of T. brucei phosphofructokinase: hit validation (AID 492961).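 Further: luminescence reports ADP formed as PFK phosphorylates fructose-6-phosphate with ATP; series mostly up to about 51 µM; on the % scale 0 is the no-effect control and ±100 the full control effect.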 The procedure, abridged:
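Inhibition of parasite PFK is measured as reduced ADP formation, quantified via luciferase after ATP depletion. Assay used 0.1 mM ATP, 0.5 mM F6P, 1.25 nM enzyme, 45 min incubation.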

The target of assay [9] is ATPase family AAA domain-containing protein 5 (Homo sapiens) (UniProt Q96QE3). In words: Validation screen for small molecules that inhibit ELG1-dependent DNA repair in human embryonic kidney (HEK293T) cells expressing luciferase-tagged ELG1 (AID 493107). Further: nearly all actives have a fitted effect of over 70% in size. Further: potency means the concentration at half of the fitted maximal effect. The procedure, abridged: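 ELG1-luciferase HEK293T reporter; 5-fluorouridine + compound/DMSO, 16 hr, 37 °C, 5% CO2; ONE-Glo 30 min RT; luminescence read, qHTS format.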

In assay [10] the target is Thyrotropin-releasing hormone receptor (Homo sapiens) (UniProt P34981). Briefly: qHTS for Small Molecule Agonists and Allosteric Enhancers of Human TRH Receptor: Validation Screen for Agonists (AID 493127;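 active means calcium activation more than 3 SD above the typical response in the agonist read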;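 further: intracellular calcium rise by fluo-8 fluorescence before TRH EC20 addition; 0% is about no effect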). To be noted: TRH receptor agonist cell assay; at 2 µM; stronger effect = higher value. A digest of the protocol:
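Read-out: intracellular calcium release measured kinetically by FDSS (fluo-8, ex 480/em 530 nm), 1 reading/s after a 10-cycle baseline. TRHR cells, 2000/well, cultured 18 h at 33.5C, dye-loaded at room temp. Compound-evoked positive calcium signal flags agonists.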

The record followed here is PubChem BioAssay (NCATS).

Results filed as inconclusive are left out. Active and inactive are the calls of the source. Unless noted, the call rests on the fitted dose curve; in most records, active means well fitted curve in the direction sought with a large enough effect; inconclusive means small, poorly fitted or top-dose-only effect, or another doubt; inactive means no such curve, though single readings can be large; an effect the other way counts as inactive or inconclusive.

D(1A) dopamine receptor (Homo sapiens), sequence (P21728 whole entry, looked up): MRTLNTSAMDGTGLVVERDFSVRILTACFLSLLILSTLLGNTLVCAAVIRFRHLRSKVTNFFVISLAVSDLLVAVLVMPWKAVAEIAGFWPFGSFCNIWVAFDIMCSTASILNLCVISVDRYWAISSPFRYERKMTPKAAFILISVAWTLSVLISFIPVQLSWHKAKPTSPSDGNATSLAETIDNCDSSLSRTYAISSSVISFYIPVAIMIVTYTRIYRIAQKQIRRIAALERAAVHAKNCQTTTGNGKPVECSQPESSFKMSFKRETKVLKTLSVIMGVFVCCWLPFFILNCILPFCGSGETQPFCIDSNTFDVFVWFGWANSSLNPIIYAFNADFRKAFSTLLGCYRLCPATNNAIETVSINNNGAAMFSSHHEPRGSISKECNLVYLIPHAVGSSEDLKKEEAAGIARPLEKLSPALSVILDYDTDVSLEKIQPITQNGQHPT
ATP-dependent 6-phosphofructokinase (Trypanosoma brucei brucei), sequence (O15648 whole entry, looked up): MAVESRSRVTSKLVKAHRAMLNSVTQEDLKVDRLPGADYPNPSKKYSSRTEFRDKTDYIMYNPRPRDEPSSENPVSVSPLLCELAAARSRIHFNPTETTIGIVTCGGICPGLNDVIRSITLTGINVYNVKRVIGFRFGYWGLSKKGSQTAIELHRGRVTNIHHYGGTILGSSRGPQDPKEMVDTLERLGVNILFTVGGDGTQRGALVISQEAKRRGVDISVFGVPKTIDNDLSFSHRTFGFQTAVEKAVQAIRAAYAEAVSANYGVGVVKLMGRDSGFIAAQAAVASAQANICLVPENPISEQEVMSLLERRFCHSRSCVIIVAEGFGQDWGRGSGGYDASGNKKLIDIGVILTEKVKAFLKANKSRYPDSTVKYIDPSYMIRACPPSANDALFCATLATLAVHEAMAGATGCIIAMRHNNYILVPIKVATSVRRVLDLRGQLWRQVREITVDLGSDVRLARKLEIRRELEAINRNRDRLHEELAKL
Thyrotropin-releasing hormone receptor (Homo sapiens), sequence (P34981 whole entry, looked up): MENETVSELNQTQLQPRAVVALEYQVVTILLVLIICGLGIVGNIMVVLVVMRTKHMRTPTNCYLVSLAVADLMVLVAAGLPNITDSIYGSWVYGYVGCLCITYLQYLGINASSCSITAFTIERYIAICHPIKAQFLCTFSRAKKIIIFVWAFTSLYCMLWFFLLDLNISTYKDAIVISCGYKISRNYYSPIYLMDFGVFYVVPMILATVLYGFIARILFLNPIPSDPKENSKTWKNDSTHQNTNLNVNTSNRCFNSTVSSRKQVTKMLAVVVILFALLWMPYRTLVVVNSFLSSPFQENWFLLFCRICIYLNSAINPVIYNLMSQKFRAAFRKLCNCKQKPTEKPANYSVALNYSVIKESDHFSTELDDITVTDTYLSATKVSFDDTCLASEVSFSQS
Galactokinase (Homo sapiens), sequence (P51570 whole entry, looked up): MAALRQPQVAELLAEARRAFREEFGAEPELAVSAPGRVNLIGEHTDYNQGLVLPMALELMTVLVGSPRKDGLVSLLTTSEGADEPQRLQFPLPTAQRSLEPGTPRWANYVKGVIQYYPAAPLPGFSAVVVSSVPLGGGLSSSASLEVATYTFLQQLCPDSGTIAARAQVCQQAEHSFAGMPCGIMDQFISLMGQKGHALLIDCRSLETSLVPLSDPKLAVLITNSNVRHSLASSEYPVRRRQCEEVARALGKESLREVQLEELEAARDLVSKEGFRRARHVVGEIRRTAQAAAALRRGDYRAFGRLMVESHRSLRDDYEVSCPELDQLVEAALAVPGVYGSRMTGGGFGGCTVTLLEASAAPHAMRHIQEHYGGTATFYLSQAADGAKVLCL
ATPase family AAA domain-containing protein 5 (Homo sapiens), sequence (Q96QE3 whole entry, looked up, the tested form may be a part): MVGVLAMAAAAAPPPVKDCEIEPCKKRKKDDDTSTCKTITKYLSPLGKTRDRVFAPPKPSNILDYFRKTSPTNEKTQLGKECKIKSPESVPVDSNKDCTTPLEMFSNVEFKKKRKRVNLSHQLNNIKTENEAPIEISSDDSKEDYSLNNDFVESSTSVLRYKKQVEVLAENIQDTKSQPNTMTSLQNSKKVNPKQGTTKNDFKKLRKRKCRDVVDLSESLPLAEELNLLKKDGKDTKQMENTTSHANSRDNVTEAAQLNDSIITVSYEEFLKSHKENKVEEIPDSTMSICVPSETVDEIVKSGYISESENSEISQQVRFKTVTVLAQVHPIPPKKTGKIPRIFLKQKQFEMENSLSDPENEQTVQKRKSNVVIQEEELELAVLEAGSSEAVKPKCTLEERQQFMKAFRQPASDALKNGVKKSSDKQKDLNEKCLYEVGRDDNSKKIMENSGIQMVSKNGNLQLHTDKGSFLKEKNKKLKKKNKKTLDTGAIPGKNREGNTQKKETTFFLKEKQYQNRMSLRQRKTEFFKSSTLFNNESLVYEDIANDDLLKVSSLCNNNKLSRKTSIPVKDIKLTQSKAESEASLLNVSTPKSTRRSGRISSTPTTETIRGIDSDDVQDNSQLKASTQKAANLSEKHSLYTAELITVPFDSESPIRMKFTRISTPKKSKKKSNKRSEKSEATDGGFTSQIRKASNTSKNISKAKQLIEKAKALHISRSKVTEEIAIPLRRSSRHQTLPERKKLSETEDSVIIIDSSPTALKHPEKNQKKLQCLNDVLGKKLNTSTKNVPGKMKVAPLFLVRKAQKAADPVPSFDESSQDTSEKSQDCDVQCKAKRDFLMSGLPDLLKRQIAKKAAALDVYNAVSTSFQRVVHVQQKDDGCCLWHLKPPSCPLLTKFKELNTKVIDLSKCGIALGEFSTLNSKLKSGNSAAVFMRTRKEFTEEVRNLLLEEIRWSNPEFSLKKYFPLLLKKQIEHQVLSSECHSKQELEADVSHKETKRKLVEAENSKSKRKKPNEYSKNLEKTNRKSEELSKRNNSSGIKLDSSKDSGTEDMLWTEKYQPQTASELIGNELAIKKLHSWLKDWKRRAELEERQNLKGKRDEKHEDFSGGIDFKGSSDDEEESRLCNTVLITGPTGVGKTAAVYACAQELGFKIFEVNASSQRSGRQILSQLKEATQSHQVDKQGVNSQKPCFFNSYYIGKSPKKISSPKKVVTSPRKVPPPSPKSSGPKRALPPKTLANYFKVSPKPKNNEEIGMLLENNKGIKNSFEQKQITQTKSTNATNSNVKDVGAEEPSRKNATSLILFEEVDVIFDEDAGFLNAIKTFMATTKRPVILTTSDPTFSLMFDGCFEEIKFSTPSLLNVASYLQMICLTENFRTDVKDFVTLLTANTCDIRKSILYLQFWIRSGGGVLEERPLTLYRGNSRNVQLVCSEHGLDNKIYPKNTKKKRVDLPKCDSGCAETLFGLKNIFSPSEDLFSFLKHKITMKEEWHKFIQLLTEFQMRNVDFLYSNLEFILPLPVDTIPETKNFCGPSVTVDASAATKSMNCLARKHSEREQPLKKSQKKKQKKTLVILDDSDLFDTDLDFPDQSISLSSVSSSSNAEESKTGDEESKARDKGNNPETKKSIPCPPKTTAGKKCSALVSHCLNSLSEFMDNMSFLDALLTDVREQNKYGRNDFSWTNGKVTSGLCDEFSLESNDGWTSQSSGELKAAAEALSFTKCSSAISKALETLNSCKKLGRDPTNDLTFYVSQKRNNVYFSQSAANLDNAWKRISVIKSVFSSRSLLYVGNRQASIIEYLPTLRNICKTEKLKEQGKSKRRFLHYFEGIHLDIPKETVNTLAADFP

In the case of `COc1cc(C(=O)OCCCN2CCCN(CCCOC(=O)c3cc(OC)c(OC)c(OC)c3)CC2)cc(OC)c1OC`, the Potency result in assay [1], in assay [2], in assay [3] and in [5] was “inactive” in each case. In addition, the Potency in [4] is 16.4 µM (active). In assay [5], the viability change is -0.03%. For the same compound, the call in [6] and in assay [7] was inactive.
Consider `CCCC(C(=O)OCCN(CC)CC)(c1ccccc1)c1ccccc1`, for which the Potency entry in [1], in assay [2], in [4] and in assay [5] was “inactive” throughout. The compound was called inactive in assay [8], in assay [6] and in [7]. Also, the viability change in assay [5] is -7.4%.
Take `CCN(CC)CCOCCOC(=O)C1(c2ccccc2)CCCC1`: the Potency entry in assay [1], in [2], in [4], in assay [9] and in assay [5] was “inactive” throughout. The compound was classed as inactive in assay [8], in assay [6] and in [7]. For the same compound, the viability change in assay [5] worked out at 0.933%.
On to `C(=C\c1ccccc1)/CN1CCN(C(c2ccccc2)c2ccccc2)CC1`, for which the Potency result in assay [1], in [2], in assay [3], in assay [4], in assay [9] and in [5] was “inactive” in each case. In addition, the viability change in assay [5] was -2.4%. In addition, the compound was called inactive in assay [6] and in [7].
For the compound `CN(C)C(=O)Oc1cccc([N+](C)(C)C)c1`, the Potency result in assay [1], in assay [2], in assay [4], in assay [9] and in assay [5] was “inactive” in each case. Further, the call in assay [8], in [6] and in assay [7] was inactive. Further, in assay [5], the viability change was 0.794%.
On to `CCNC(=O)N1CCN(CCCC(c2ccc(F)cc2)c2ccc(F)cc2)CC1`, for which the Potency in assay [1] is 15.8 µM (active). The Potency entry in assay [2], in [4], in assay [9] and in assay [5] was “inactive” in each case. Moreover, the result in [8], in assay [6] and in assay [7] was inactive. For the same compound, the viability change in assay [5] is -3.28%.
Take `c1cc(CN2CCCCC2)cc(OCCCNc2nc3ccccc3s2)c1`: the Potency entry in [1], in [2], in assay [4], in assay [9] and in assay [5] was “inactive” in each case. In addition, the compound was classed as inactive in [8], in assay [6] and in [7]. Further, the viability change in assay [5] is -17%.
In the case of `Cc1ccc(/C(=C\CN2CCCC2)c2ccccn2)cc1`, the Potency result in [1], in assay [2], in assay [4] and in assay [9] was “inactive” in each case. The compound was called inactive in assay [8], in assay [6] and in [7].
Take `CCCN(CCC)C(=O)C(CCC(=O)O)NC(=O)c1ccccc1` (centres undefined): the Potency entry in [1], in assay [2], in assay [3], in assay [4], in [9] and in assay [5] was “inactive” each time. In assay [5], the viability change is -16.1%. In addition, the compound was called inactive in assay [6] and in assay [7].
As to `CC(=O)Nc1nnc(S(N)(=O)=O)s1`, the Potency result in [1], in assay [2], in assay [3], in [4], in assay [9] and in assay [5] was “inactive” throughout. In addition, in [5], the viability change came out at 3.35%. Besides, the outcome in assay [6] and in [7] was inactive.
Turning to `C[N+](C)(C)CCOC(N)=O`, the Potency entry in assay [1], in [2], in [4], in assay [9] and in [5] was “inactive” throughout. The compound was classed as inactive in assay [8], in assay [6] and in assay [7]. In addition, the activation in [10] is 30.9% (active). Moreover, the viability change in assay [5] worked out at 14%.
In the case of `C[C@]12CC[C@@H]3c4ccc(O)cc4C[C@@H](CCCCCCCCCS(=O)CCCC(F)(F)C(F)(F)F)[C@H]3[C@@H]1CC[C@@H]2O` (some centres undefined), the Potency entry in assay [1], in assay [2], in [3] and in assay [4] was “inactive” throughout. Also, the compound was called inactive in [6].
Take `COc1ccc2c(c1OC)C(=O)O[C@@H]2[C@H]1c2c(cc3c(c2OC)OCO3)CCN1C`: the Potency entry in assay [1], in assay [2], in assay [3], in assay [4] and in assay [9] was “inactive” throughout. Moreover, the result in assay [6] was inactive.
Take `COc1cc2c(cc1OC)-c1cc(=Nc3c(C)cc(C)cc3C)n(C)c(=O)n1CC2`: the Potency result in assay [1], in [2] and in [4] was “inactive” each time. The outcome in assay [8], in assay [6] and in assay [7] was inactive. Moreover, the Potency in assay [9] was 13 µM (active).
For `COc1cc(Cc2cnc(N)nc2N)cc(OC)c1OC`, the Potency result in assay [1], in assay [2], in assay [3] and in assay [5] was “inactive” in each case. Moreover, in assay [5], the viability change was found to be 1.71%. For the same compound, the outcome in assay [6] and in assay [7] was inactive.
With `CN=C(NC#N)NCCSCc1nc[nH]c1C`, the Potency entry in assay [1], in assay [2], in assay [3], in assay [4] and in [9] was “inactive” throughout. The outcome in [6] and in assay [7] was inactive.
`CN1C(=O)CC[C@H]1c1cccnc1`: the Potency entry in assay [1], in assay [2], in assay [3], in [4] and in [5] was “inactive” in each case. The viability change in [5] is 0.268%. In assay [6], the call was inactive.
Turning to `C[C@]12CCC(=O)C=C1CC[C@@H]1[C@@H]2C(=O)C[C@@]2(C)[C@H]1CC[C@]2(O)C(=O)CO`, the Potency entry in [1], in assay [2], in assay [3], in [4] and in [5] was “inactive” in each case. In addition, the viability change in assay [5] turned out to be 8.98%. Moreover, the call in [6] and in assay [7] was inactive.
For `CNCCCN1c2ccccc2CCc2ccccc21`, the Potency entry in [1], in assay [2], in assay [4] and in assay [9] was “inactive” throughout. For the same compound, the outcome in assay [8], in [6] and in assay [7] was inactive.
Take `CC(C)NCC(O)c1cc(O)cc(O)c1` (centres undefined): the Potency entry in assay [1], in [2], in assay [3], in assay [4], in assay [9] and in assay [5] was “inactive” each time. For the same compound, the viability change in [5] amounted to 7.12%. Also, the call in [6] and in assay [7] was inactive.
With `C[C@H](CS)C(=O)N1CCC[C@H]1C(=O)O`, the Potency entry in assay [1], in assay [2], in [4], in assay [9] and in assay [5] was “inactive” throughout. The outcome in [8] and in assay [6] was inactive. Also, the activation in [10] is -0.375% (inactive). Also, the viability change in assay [5] stood at 0.828%.
On to `Cc1nc2ccccn2c(=O)c1CCN1CCC(C(=O)c2ccc(F)cc2)CC1`, for which the Potency entry in assay [1], in assay [2], in assay [4] and in assay [5] was “inactive” throughout. For the same compound, the Potency in assay [3] is 4.47 µM (active). Also, the viability change in [5] was -13.1%. Besides, the outcome in [6] and in assay [7] was inactive.
For the compound `Cc1nnc(SCC2=C(C(=O)O)N3C(=O)[C@@H](NC(=O)Cn4cnnn4)[C@H]3SC2)s1`, the Potency result in [1], in [2], in assay [4], in assay [9] and in [5] was “inactive” in each case. Moreover, the compound was called inactive in assay [8], in assay [6] and in assay [7]. Further, the activation in assay [10] is 1.12% (inactive). Moreover, the viability change in [5] was -1.79%.
Consider `CC(C(=O)O)c1ccc(CC2CCCC2=O)cc1` (centres undefined), for which the Potency entry in [1], in assay [2], in assay [4], in [9] and in assay [5] was “inactive” throughout. The compound was called inactive in assay [8], in [6] and in [7]. Besides, in assay [5], the viability change is -13.4%.
Take `O=C(O)CCCCCCCC(=O)O`: the Potency result in [1], in assay [2], in assay [3], in assay [4], in assay [9] and in assay [5] was “inactive” throughout. Also, in assay [5], the viability change stood at 9.01%. The compound was called inactive in [6] and in assay [7].
On to `FC(F)(F)c1ccccc1-n1ccnc1`, for which the Potency entry in assay [2], in [3], in [4], in [9] and in assay [5] was “inactive” each time. Moreover, the compound was called inactive in assay [8], in [6] and in assay [7]. In addition, in assay [10], the activation is -2.62% (inactive). Besides, the viability change in assay [5] amounted to 12.3%.
